Results from PubChem BioAssay (NCATS).
“And” between values parts separate entries of the source, which are not always exact repeats. Equal entries are not always repeated. Records with an inconclusive call do not appear. Unmarked numbers belong to inactive results. The source made the active and inactive calls. Calls come from the whole dose curve; as a rule, active = well fitted curve in the direction sought with a large enough effect; inconclusive = small, poorly fitted or top-dose-only effect, or another doubt; inactive = no such curve, though single readings can be large; an effect the other way counts as inactive or inconclusive.
Potency is the fitted concentration of half-maximal effect.

Tested on: not listed separately
Assay: qHTS of pediatric cancer cell lines to identify multiple opportunities for drug repurposing: Confirmatory screen for Saos-2 cells (AID 1347127); note: nearly all actives have a fitted effect of over 60% in size;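 for activity change, negative = cytotoxic: plate controls were DMSO for no effect and bortezomib for full effect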
Details: Saos-2 osteosarcoma cell viability; series mostly up to 45.9 µM; activity change, negative = cytotoxic: at the top concentration
Method in brief: (§1)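 Cells (500-1,000/well) in growth media were settled 5 h at 37 degrees C, then given compounds for 48 h. Viability was read as CellTiter-Glo luminescence. Primary runs used MIPE at 11 points (0.78 nM-46 µM) and NPC at 8 points (0.59 nM-46 µM); follow-ups used 11 points.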
In the case of `O=c1[nH]c2ccccc2n1CCCN1CCC(n2c(=O)[nH]c3cc(Cl)ccc32)CC1`, the Potency was 10.4 µM (active).
With `COC[C@@H](NC(C)=O)C(=O)NCc1ccccc1` the “activity change, negative = cytotoxic” value was 0.572%.
In the case of `C[C@@H]1O[C@@H](O[C@H]2C[C@@H](O)[C@]3(CO)[C@H]4[C@H](O)C[C@]5(C)[C@@H](C6=CC(=O)OC6)CC[C@]5(O)[C@@H]4CC[C@]3(O)C2)[C@H](O)[C@H](O)[C@H]1O`, the Potency was 369 nM (active) and 657 nM (active).
For `C[C@H]1O[C@@H](O[C@H]2[C@@H](O)C[C@H](O[C@H]3[C@@H](O)C[C@H](O[C@H]4CC[C@@]5(C)[C@H](CC[C@@H]6[C@@H]5CC[C@]5(C)[C@@H](C7=CC(=O)OC7)CC[C@]65O)C4)O[C@@H]3C)O[C@@H]2C)C[C@H](O)[C@@H]1O`, the Potency was 1.04 µM (active).

Tested on: not listed separately
Assay: qHTS of pediatric cancer cell lines to identify multiple opportunities for drug repurposing: Confirmatory screen for OHS-50 cells (AID 1347128);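 note: compound exposure lasted 48 h at 37 degrees C; nearly all actives have a fitted effect of over 55% in size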; for activity change, negative = cytotoxic: % is set by controls: 0 for no effect and ±100 for the full control effect
Details: OHS-50 osteosarcoma cells viability; series mostly up to 45.9 µM; activity change, negative = cytotoxic: at the top concentration
Method in brief: as §1
In the case of `C[C@@H]1[C@@H](CC(C[C@H]2O[C@@H]3O[C@]4(C)CC[C@@H]5[C@H](C)CC[C@@H]([C@H]2C)[C@@]35OO4)C[S+](=O)([O-])c2ccc(COC(=O)N(C)C)cc2)O[C@@H]2O[C@]3(C)CC[C@H]4[C@H](C)CC[C@@H]1[C@@]24OO3` (stereo partly specified), the Potency was 0.233 µM (active).
With `Cn1cc(C2=C(c3cn(C4CCN(Cc5ccccn5)CC4)c4ccccc34)C(=O)NC2=O)c2ccccc21` the “activity change, negative = cytotoxic” value was -1.6%.
With `Cn1c(CCCC(=O)O)nc2cc(N(CCCl)CCCl)ccc21` the “activity change, negative = cytotoxic” value was -9.82%.
With `O=c1[nH]c2ccccc2n1CCCN1CCC(n2c(=O)[nH]c3cc(Cl)ccc32)CC1` the Potency was 13.1 µM (active).
With `O=P1(NCCCl)OCCCN1CCCl` (stereo unspecified) the “activity change, negative = cytotoxic” value was 3.59%.
In the case of `COC[C@@H](NC(C)=O)C(=O)NCc1ccccc1`, the “activity change, negative = cytotoxic” value was 10.7%.
In the case of `C=C(C)[C@H]1Cc2c(ccc3c2O[C@@H]2COc4cc(OC)c(OC)cc4[C@@H]2C3=O)O1`, the Potency was 1.47 µM (active).
In the case of `C[C@@H]1O[C@@H](O[C@H]2C[C@@H](O)[C@]3(CO)[C@H]4[C@H](O)C[C@]5(C)[C@@H](C6=CC(=O)OC6)CC[C@]5(O)[C@@H]4CC[C@]3(O)C2)[C@H](O)[C@H](O)[C@H]1O`, the Potency was 0.0928 µM (active).
With `N[C@@H](Cc1ccc(N(CCCl)CCCl)cc1)C(=O)O` the Potency was 26.1 µM (active).

Tested on: not listed separately
Assay: qHTS of pediatric cancer cell lines to identify multiple opportunities for drug repurposing: Confirmatory screen for SK-N-SH cells (AID 1347129);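 note: cells exposed to compound for 48 h before viability read; nearly all actives have a fitted effect of over 60% in size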;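 for activity change, negative = cytotoxic: plate controls were DMSO for no effect and bortezomib control for full effect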
Details: SK-N-SH neuroblastoma cell viability; series mostly up to 46.1 µM; activity change, negative = cytotoxic: at the top concentration
Text: Drug repurposing or repositioning has been offered as a strategy for drug development in oncology programs. This approach has special potential for childhood cancers and other rare or orphan diseases, where the expected return on new drug development has been a disincentive to pharmaceuticals.
In this project we exploit the poly-pharmacology of drugs to discover new indications via phenotypic screening of a panel of 19 well-characterized cell lines derived from solid tumors seen in children and adolescents. The goal is to identify approved drugs with previously unrecognized anticancer properties that has the potential to reveal new mechanisms and biological processes involved in carcinogenesis or drug resistance. We employed a titration-based paradigm (quantitative high-throughput screening or qHTS), where all compounds were tested at multiple concentrations for their effect on cell viability. Concentration-response curves (CRCs) were derived directly from the primary screen, and both potency and efficacy values were used to identify compounds with robust bioactivity profiles. We screened the NIH Chemical Genomics Center (NCGC) Pharmaceutical Collection (NPC) and Mechanism Interrogation Plate (MIPE) small molecule collections of approved and investigational compounds against these cell lines; and measured metabolically active cells after 48 hours of compound treatment as a proxy for cell viability.
Assay Submitter: Nathalia J. Martinez, National Center for Advancing Translational Sciences, National Institutes of Health, Rockville, MD, USA; email: natalia.martinez@nih.gov
[1] Shen, M et al. Quantitative high-throughput phenotypic screening of pediatric cancer cell lines identifies multiple opportunities for drug repurposing. Oncotarget 2017 Dec 19;9(4):4758-4772. PMID 29435139.
The cells were obtained from University of North Carolina (UNC), Pediatric Preclinical Testing Program (PPT), and Coriell Institute (CI).
qHTS cell viability assay:
Cells were assayed in growth media at a density of 500-1,000 cells/well. Five microliters of cells were dispensed into 1,536-well, white, solid-bottom, TC-treated plates (Greiner Bio One) using a multidrop dispenser and incubated at 37 degrees C, 5% CO2, under a humidified atmosphere for 5 hours. Twenty-three nanoliters of compounds and controls (neutral control DMSO or positive control bortezomib at final concentration of 2.3 µM) were subsequently transferred by Kalypsys pintool. For primary screens, the MIPE collection was tested at 11-point dilutions (final concentrations range from 0.78 nM to 46 µM) and the NPC collection at 8-point dilutions (final concentrations range from 0.59 nM to 46 µM). Compounds tested in follow-up screens were assayed at 11-point dilutions. Cells were incubated for 48 hours, followed by addition of 3 µL of CellTiter-Glo (Promega). After a 15 min incubation at room temperature, samples were analyzed for luminescence intensity using a ViewLux High-throughput CCD imager equipped with clear filters.
With `Cn1cc(C2=C(c3cn(C4CCN(Cc5ccccn5)CC4)c4ccccc34)C(=O)NC2=O)c2ccccc21` the “activity change, negative = cytotoxic” value was -4.44%.
In the case of `Cc1sc2c(c1C)C(c1ccc(Cl)cc1)=N[C@@H](CC(=O)OC(C)(C)C)c1nnc(C)n1-2`, the “activity change, negative = cytotoxic” value was -2.73%.
In the case of `CC(C)CC(N(C)C)C1(c2ccc(Cl)cc2)CCC1` (stereo unspecified), the “activity change, negative = cytotoxic” value was -0.68%.
With `Cn1c(CCCC(=O)O)nc2cc(N(CCCl)CCCl)ccc21` the “activity change, negative = cytotoxic” value was -21.8%.
With `O=P1(NCCCl)OCCCN1CCCl` (stereo unspecified) the “activity change, negative = cytotoxic” value was 9.22%.
For `COC[C@@H](NC(C)=O)C(=O)NCc1ccccc1`, the “activity change, negative = cytotoxic” value was -0.878%.
With `C[C@@H]1O[C@@H](O[C@H]2C[C@@H](O)[C@]3(CO)[C@H]4[C@H](O)C[C@]5(C)[C@@H](C6=CC(=O)OC6)CC[C@]5(O)[C@@H]4CC[C@]3(O)C2)[C@H](O)[C@H](O)[C@H]1O` the Potency was 132 nM (active) and 79.4 nM (active).
For `C[C@H]1O[C@@H](O[C@H]2[C@@H](O)C[C@H](O[C@H]3[C@@H](O)C[C@H](O[C@H]4CC[C@@]5(C)[C@H](CC[C@@H]6[C@@H]5CC[C@]5(C)[C@@H](C7=CC(=O)OC7)CC[C@]65O)C4)O[C@@H]3C)O[C@@H]2C)C[C@H](O)[C@@H]1O`, the Potency was 148 nM (active).
With `N[C@@H](Cc1ccc(N(CCCl)CCCl)cc1)C(=O)O` the Potency was 18700 nM (active).

Molecular target: N-terminal Xaa-Pro-Lys N-methyltransferase 1 (Homo sapiens) (UniProt Q9BV86)
Sequence (Q9BV86 whole entry, looked up): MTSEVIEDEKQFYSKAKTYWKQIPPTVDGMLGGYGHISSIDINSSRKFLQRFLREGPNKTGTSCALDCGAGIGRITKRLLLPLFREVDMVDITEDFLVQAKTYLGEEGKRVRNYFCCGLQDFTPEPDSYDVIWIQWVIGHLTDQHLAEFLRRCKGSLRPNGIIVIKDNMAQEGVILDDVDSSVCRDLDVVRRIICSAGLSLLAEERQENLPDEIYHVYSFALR
Assay: qHTS Assay for Inhibitors of N-terminal methyltransferase 1 (NTMT1): LOPAC validation of the NTMT1 SAHH-coupled ThioGlo3 Assay (AID 1347143); note: nearly all actives have a fitted effect of over 70% in size; for activity change, negative = inhibition: % is set by controls: 0 for no effect and ±100 for the full control effect
Details: recombinant NTMT1, SAHH-coupled ThioGlo3 fluorescence; series mostly up to 114 µM; activity change, negative = inhibition: at the top concentration
Method in brief: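 Fluorescence read-out (excitation 340nm, emission 450nm) of SAH-derived thiol, measured via SAHH coupling and ThioGlo3, taken immediately and after a 30 min room-temperature reaction, then normalized to the background read. Enzyme: NTMT1 at 125nM; cofactor SAM 100uM in the added reagent.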
In the case of `c1ccc2c(c1)OCC(C1=NCCN1)O2` (stereo unspecified), the Potency was 56.2 µM (active).
For `CC[C@@H](CO)NC(=O)[C@@H]1C=C2c3cccc4c3c(cn4C)C[C@H]2N(C)C1`, the Potency was 56.2 µM (active).
With `Cc1cccc(C)c1NC(=O)CN1CCCC1=O` the “activity change, negative = inhibition” value was -7.4%.
For `Cc1ccc(S(=O)(=O)N[C@@H](CCCCN)C(=O)CCl)cc1`, the Potency was 56.2 µM (active).
For `Cc1cccc(C)c1NC1=NCCCS1`, the “activity change, negative = inhibition” value was -17.4%.
With `NCC1(CC(=O)O)CCCCC1` the “activity change, negative = inhibition” value was -3.26%.
For `CCn1cc(C(=O)O)c(=O)c2ccc(C)nc21`, the “activity change, negative = inhibition” value was -5.35%.
For `Nc1ccncc1`, the “activity change, negative = inhibition” value was 1.59%.
With `CC(=O)[C@H]1CC[C@H]2[C@@H]3CC[C@H]4C[C@H](O)CC[C@]4(C)[C@H]3C(=O)C[C@]12C` the “activity change, negative = inhibition” value was -19.4%.
In the case of `NCC(CC(=O)O)c1ccc(Cl)cc1` (stereo unspecified), the “activity change, negative = inhibition” value was -7.5%.
With `CC[C@@H](CO)NC(=O)[C@@H]1C=C2c3cccc4[nH]cc(c34)C[C@H]2N(C)C1` the Potency was 25.1 µM (active).
For `CCC1(C2=NCCN2)Cc2ccccc2O1` (stereo unspecified), the “activity change, negative = inhibition” value was -6.88%.
With `Cn1c(CCCC(=O)O)nc2cc(N(CCCl)CCCl)ccc21` the Potency was 56.2 µM (active).
With `O=c1[nH]c2ccccc2n1CCCN1CCC(n2c(=O)[nH]c3cc(Cl)ccc32)CC1` the “activity change, negative = inhibition” value was -22.3%.
With `c1ccc(C2CC2)c(OCC2=NCCN2)c1` the “activity change, negative = inhibition” value was -18.1%.
In the case of `COc1ccc(C(CN(C)C)C2(O)CCCCC2)cc1` (stereo unspecified), the “activity change, negative = inhibition” value was -24.8%.
For `O=C1NCN(c2ccccc2)C12CCN(CC1COc3ccccc3O1)CC2` (stereo unspecified), the “activity change, negative = inhibition” value was -15.9%.
With `CC(CCc1ccccc1)NC(C)C(O)c1ccc(O)cc1` (stereo unspecified) the “activity change, negative = inhibition” value was -13.1%.
In the case of `C[C@@H]1O[C@@H](O[C@H]2C[C@@H](O)[C@]3(CO)[C@H]4[C@H](O)C[C@]5(C)[C@@H](C6=CC(=O)OC6)CC[C@]5(O)[C@@H]4CC[C@]3(O)C2)[C@H](O)[C@H](O)[C@H]1O`, the “activity change, negative = inhibition” value was -8.99%.
For `NN=C(N)N`, the Potency was “inactive”.
In the case of `CNCC(O)c1ccc(O)cc1` (stereo unspecified), the “activity change, negative = inhibition” value was -11%.
In the case of `CC(=O)[C@H]1CC[C@H]2[C@@H]3CC[C@H]4C[C@](C)(O)CC[C@]4(C)[C@H]3CC[C@]12C`, the “activity change, negative = inhibition” value was -7.81%.
For `NCC(O)c1ccc(O)cc1` (stereo unspecified), the “activity change, negative = inhibition” value was -5.11%.
For `O=c1[nH]c2ccccc2n1C1CCN(CCCC(c2ccc(F)cc2)c2ccc(F)cc2)CC1`, the “activity change, negative = inhibition” value was -17.3%.
